# PubChem BioAssay (EPA / NIEHS)
# Records with an inconclusive call do not appear. A structure can be active in one record and inactive in another. The source made the active and inactive calls. Rule for the calls, unless noted: active = hit-call score of the fitted dose curve at least 0.9, where 1 is the maximum; inactive = score below 0.9.
# Tested on: not listed separately
# Assay: IUF_NPC4_neurite_length_120hr: Leibniz Research Institute for Environmental Medicine (IUF) 120-hour Neuronal Morphology Assay for Neurite Length (NPC4) (AID 2284302)
# Details: not given
# In short: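 Neurons from differentiating human fetal neural progenitor spheres are scored for average neurite length after five days of compound exposure. Fitting uses DMSO as negative control.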
Structure (SMILES),outcome,AC50
CC(C)(C)c1ccccc1OP(=O)(Oc1ccccc1)Oc1ccccc1,inactive,
CCCCOCCOP(=O)(OCCOCCCC)OCCOCCCC,inactive,
O=S1(=O)OCC2C(CO1)C1(Cl)C(Cl)=C(Cl)C2(Cl)C1(Cl)Cl (stereo unspecified),inactive,
CCCCC(CC)COP(=O)(Oc1ccccc1)Oc1ccccc1 (stereo unspecified),inactive,
CCOP(=S)(OCC)SCSCC,inactive,
CCOc1ccc(C(C)(C)COCc2cccc(Oc3ccccc3)c2)cc1,inactive,
CO/N=C(/C(=O)OC)c1ccccc1COc1ccccc1C,inactive,
O=P(Oc1ccccc1)(Oc1ccccc1)Oc1ccccc1,inactive,
O=C(O)C(F)(OC(F)(F)C(F)(F)C(F)(F)F)C(F)(F)F (stereo unspecified),,0.342 µM (active)

# Read-out: CD69, CD69 (gene 969)
# Assay: BSK_LPS_CD69: BioMAP Diversity Plus: LPS Assay for CD69 Biomarker Activity (AID 2284303)
# Details: primary human HUVEC with PBMC
# In short: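 CD69 surface levels were read by ELISA after 24 h chemical treatment of an LPS-stimulated HUVEC plus PBMC co-culture; positive-direction fit against DMSO vehicle.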
Structure (SMILES),outcome,AC50
OCC(F)(F)OC(F)(F)C(F)(F)OC(F)(F)C(F)(F)OC(F)(F)CO,inactive,
C=CC(=O)OCC(F)(F)C(F)F,inactive,43.8 µM (active)
FC(F)(F)C(F)(C(F)(F)F)C(F)(F)C(F)(F)CC1CO1 (stereo unspecified),inactive,
O=C(O)C(F)(F)C(F)(F)C(=O)O,inactive,
OCC(F)(F)OC(F)(F)C(F)(F)OC(F)(F)CO,inactive,
O=C(O)C(F)(F)OC(F)(F)C(F)(F)OC(F)(F)C(=O)O,inactive,
NC(=O)C(F)(F)C(F)(F)F,inactive,
O=C(O)C(F)(F)OC(F)(F)C(F)(F)OC(F)(F)F,inactive,
COC(=O)C(F)(F)C(F)(F)OC(F)(C(F)(F)F)C(F)(F)OC(F)=C(F)F (stereo unspecified),inactive,
O=C(O)C(F)(OC(F)(F)C(F)(F)C(F)(F)F)C(F)(F)F (stereo unspecified),inactive,
CC(O)C(F)(F)C(F)(F)F (stereo unspecified),inactive,
OCC(F)(F)OC(F)(F)C(F)(F)OC(F)(F)C(F)(F)OC(F)(F)F,inactive,6.46 µM (active)
O=C(O)C=CC(F)(C(F)(F)F)C(F)(F)F,inactive,
COP(=O)(CCC(=O)NCO)OC,inactive,0.15 µM (active)
O=S(=O)(F)C(F)(F)C(F)(F)C(F)(F)C(F)(F)C(F)(F)C(F)(F)C(F)(F)C(F)(F)F,inactive,

# Tested on: not listed separately
# Assay: IUF_NPC5_oligodendrocyte_differentiation_120hr: Leibniz Research Institute for Environmental Medicine (IUF) 120-hour Oligodendrocyte Differentiation Assay (NPC5) (AID 2284304; active = hit-call score of the fitted dose curve at least 0.9, where 1 is the maximum;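 note: primary human fetal neural progenitor spheres plated to migrate and differentiate; share of O4-positive cells among Hoechst nuclei found by CNN image analysis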)
# Details: not given
# In short: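 Human primary NPC neurospheres migrating and differentiating on laminin for 120 h under continuous compound exposure (serial dilution, solvent control). Endpoint: percent O4+ oligodendrocytes among Hoechst nuclei, detected by CNN image analysis, with DMSO as negative control.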
Structure (SMILES),AC50,outcome
CC(C)(C)c1ccccc1OP(=O)(Oc1ccccc1)Oc1ccccc1,4.35 µM (active),
CCCCOCCOP(=O)(OCCOCCCC)OCCOCCCC,3.24 µM (active),
O=S1(=O)OCC2C(CO1)C1(Cl)C(Cl)=C(Cl)C2(Cl)C1(Cl)Cl (stereo unspecified),0.403 µM (active),
CCCCC(CC)COP(=O)(Oc1ccccc1)Oc1ccccc1 (stereo unspecified),,inactive
CCOP(=S)(OCC)SCSCC,,inactive
CCOc1ccc(C(C)(C)COCc2cccc(Oc3ccccc3)c2)cc1,,inactive
CO/N=C(/C(=O)OC)c1ccccc1COc1ccccc1C,13.9 µM (active),
O=P(Oc1ccccc1)(Oc1ccccc1)Oc1ccccc1,,inactive
O=C(O)C(F)(OC(F)(F)C(F)(F)C(F)(F)F)C(F)(F)F (stereo unspecified),,inactive

# Tested on: not listed separately
# Assay: IUF_NPC4_neurite_area_120hr: Leibniz Research Institute for Environmental Medicine (IUF) 120-hour Neuronal Morphology Assay for Neurite Area (NPC4) (AID 2284305; active = hit-call score of the fitted dose curve at least 0.9, where 1 is the maximum)
# Details: not given
# In short: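 Endpoint at 120 h: automated imaging of TUBB3/Hoechst-stained differentiating human neural progenitor spheres, neurite area per neuron from skeletonization. DMSO solvent control, not above 0.1%, set the baseline; medium was half-replaced on day 3.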
Structure (SMILES),outcome,AC50
CC(C)(C)c1ccccc1OP(=O)(Oc1ccccc1)Oc1ccccc1,inactive,
CCCCOCCOP(=O)(OCCOCCCC)OCCOCCCC,inactive,
O=S1(=O)OCC2C(CO1)C1(Cl)C(Cl)=C(Cl)C2(Cl)C1(Cl)Cl (stereo unspecified),inactive,
CCCCC(CC)COP(=O)(Oc1ccccc1)Oc1ccccc1 (stereo unspecified),inactive,
CCOP(=S)(OCC)SCSCC,inactive,
CCOc1ccc(C(C)(C)COCc2cccc(Oc3ccccc3)c2)cc1,inactive,
CO/N=C(/C(=O)OC)c1ccccc1COc1ccccc1C,inactive,
O=P(Oc1ccccc1)(Oc1ccccc1)Oc1ccccc1,inactive,
O=C(O)C(F)(OC(F)(F)C(F)(F)C(F)(F)F)C(F)(F)F (stereo unspecified),,0.338 µM (active)

# Tested on: not listed separately
# Assay: IUF_NPC2-5_cytotoxicity_72hr: Cytotoxicity Assessment at 72 hours in the Leibniz Research Institute for Environmental Medicine (IUF) Neural Progenitor Cell Migration and Differentiation Assay for Cytotoxicity (NPC2-5) (AID 2284306; active = hit-call score of the fitted dose curve at least 0.9, where 1 is the maximum;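 note: LDH release into supernatant measured by resorufin fluorescence marking membrane damage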)
# Details: not given
# In short: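 Primary human neural progenitor spheres migrate and differentiate on laminin. Compound is present from the start of differentiation, with DMSO kept at or below 0.1%. At 72 h, supernatant LDH is quantified fluorometrically, with values fitted in the positive direction.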
row,Structure (SMILES),outcome
1,CC(C)(C)c1ccccc1OP(=O)(Oc1ccccc1)Oc1ccccc1,inactive
2,O=S1(=O)OCC2C(CO1)C1(Cl)C(Cl)=C(Cl)C2(Cl)C1(Cl)Cl (stereo unspecified),inactive
3,CCCCC(CC)COP(=O)(Oc1ccccc1)Oc1ccccc1 (stereo unspecified),inactive
4,CCOP(=S)(OCC)SCSCC,inactive
5,CCOc1ccc(C(C)(C)COCc2cccc(Oc3ccccc3)c2)cc1,inactive
6,CO/N=C(/C(=O)OC)c1ccccc1COc1ccccc1C,inactive
7,O=P(Oc1ccccc1)(Oc1ccccc1)Oc1ccccc1,inactive
8,O=C(O)C(F)(OC(F)(F)C(F)(F)C(F)(F)F)C(F)(F)F (stereo unspecified),inactive

# Tested on: not listed separately
# Assay: IUF_NPC2-5_cytotoxicity_120hr: Cytotoxicity Assessment at 120 hours in the Leibniz Research Institute for Environmental Medicine (IUF) Neural Progenitor Cell Migration and Differentiation Assay (NPC2-5) (AID 2284307; active = hit-call score of the fitted dose curve at least 0.9, where 1 is the maximum;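 for AC50: LDH released into supernatant as membrane damage marker via resorufin fluorescence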)
# Details: not given
# In short: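 Fluorescence (RFU) from LDH-driven resazurin reduction in medium supernatants measured loss of membrane integrity after 120 h of compound exposure of differentiating primary human neural progenitor spheres on an extracellular matrix.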
Structure (SMILES),AC50,outcome
CC(C)(C)c1ccccc1OP(=O)(Oc1ccccc1)Oc1ccccc1,1.98 µM (active),
CCCCOCCOP(=O)(OCCOCCCC)OCCOCCCC,,inactive
O=S1(=O)OCC2C(CO1)C1(Cl)C(Cl)=C(Cl)C2(Cl)C1(Cl)Cl (stereo unspecified),,inactive
CCCCC(CC)COP(=O)(Oc1ccccc1)Oc1ccccc1 (stereo unspecified),,inactive
CCOP(=S)(OCC)SCSCC,,inactive
CCOc1ccc(C(C)(C)COCc2cccc(Oc3ccccc3)c2)cc1,,inactive
CO/N=C(/C(=O)OC)c1ccccc1COc1ccccc1C,,inactive
O=P(Oc1ccccc1)(Oc1ccccc1)Oc1ccccc1,,inactive
O=C(O)C(F)(OC(F)(F)C(F)(F)C(F)(F)F)C(F)(F)F (stereo unspecified),,inactive

# Tested on: not listed separately
# Assay: IUF_NPC2-5_cell_number_120hr: Cell Number Assessment at 120 hours in the Leibniz Research Institute for Environmental Medicine (IUF) Neural Progenitor Cell Migration and Differentiation Assay (NPC2-5) (AID 2284308);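 note: count of Hoechst-stained nuclei in migration zone around plated human neural progenitor spheres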
# Details: not given
# In short: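 Cell number is taken as all Hoechst-positive nuclei detected in the area into which cells migrate out of the sphere, scored at 120 h and referenced to DMSO solvent control, which was kept at no more than 0.1%.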
Structure (SMILES),outcome,AC50
CC(C)(C)c1ccccc1OP(=O)(Oc1ccccc1)Oc1ccccc1,inactive,
CCCCOCCOP(=O)(OCCOCCCC)OCCOCCCC,inactive,
O=S1(=O)OCC2C(CO1)C1(Cl)C(Cl)=C(Cl)C2(Cl)C1(Cl)Cl (stereo unspecified),inactive,
CCCCC(CC)COP(=O)(Oc1ccccc1)Oc1ccccc1 (stereo unspecified),inactive,
CCOP(=S)(OCC)SCSCC,inactive,
CCOc1ccc(C(C)(C)COCc2cccc(Oc3ccccc3)c2)cc1,inactive,
CO/N=C(/C(=O)OC)c1ccccc1COc1ccccc1C,,19.7 µM (active)
O=P(Oc1ccccc1)(Oc1ccccc1)Oc1ccccc1,inactive,
O=C(O)C(F)(OC(F)(F)C(F)(F)C(F)(F)F)C(F)(F)F (stereo unspecified),inactive,
